# Experimental data taken from paper PMC7862700, “An all-to-all approach to the identification of sequence-specific readers for epigenetic DNA modifications on cytosine”.
# How the values were obtained:
# Assay in all cases: DAPPL (digital affinity profiling via proximity ligation, sequencing); 10 mM Tris-HCl pH 7.5, 50 mM NaCl, 1 mM DTT, 4% glycerol, room temperature, 30 min; GST-TFs on glutathione beads, 16-mer random dsDNA library, 0.1% formaldehyde crosslink after washing; high values mean tight binding
# FLI1 = biological target: T1, FLI1 (Homo sapiens, UniProt Q01543 1-452); conditions: protein: recombinant; tags: N-terminal GST; dsDNA, one strand shown
# T1 sequence: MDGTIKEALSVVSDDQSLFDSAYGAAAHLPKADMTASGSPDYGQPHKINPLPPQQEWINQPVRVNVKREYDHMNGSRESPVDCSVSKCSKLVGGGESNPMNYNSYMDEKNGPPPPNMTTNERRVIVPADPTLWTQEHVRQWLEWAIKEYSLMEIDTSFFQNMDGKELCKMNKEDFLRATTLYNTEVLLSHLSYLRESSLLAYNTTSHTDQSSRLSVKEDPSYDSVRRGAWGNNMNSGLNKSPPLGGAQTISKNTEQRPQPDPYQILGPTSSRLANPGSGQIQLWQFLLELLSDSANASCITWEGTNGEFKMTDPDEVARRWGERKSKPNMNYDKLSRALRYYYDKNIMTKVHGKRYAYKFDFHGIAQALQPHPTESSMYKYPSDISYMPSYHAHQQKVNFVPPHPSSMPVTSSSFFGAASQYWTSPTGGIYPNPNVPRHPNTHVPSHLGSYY
# In short: (§1)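 Pools of DNA-barcoded human transcription factors, expressed in yeast as GST fusions on glutathione beads and combined with a tag-only sample, were incubated with 200 nmole of a 16-mer random double-stranded DNA library. Incubation took 30 min at room temperature in Tris/NaCl/DTT/glycerol buffer and was followed by washing, 0.1% formaldehyde crosslinking, proximity ligation (BsaI/T4 ligase, 1 h, 37 °C), PCR amplification and sequencing on an Illumina NextSeq500. Binding signal is the ratio of a hexamer's read frequency for a factor to its frequency for the tag-only sample.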
# ELK1 = biological target: T2, ELK1 (Homo sapiens, UniProt P19419 1-428); conditions: protein: recombinant; tags: N-terminal GST; dsDNA, one strand shown
# T2 sequence: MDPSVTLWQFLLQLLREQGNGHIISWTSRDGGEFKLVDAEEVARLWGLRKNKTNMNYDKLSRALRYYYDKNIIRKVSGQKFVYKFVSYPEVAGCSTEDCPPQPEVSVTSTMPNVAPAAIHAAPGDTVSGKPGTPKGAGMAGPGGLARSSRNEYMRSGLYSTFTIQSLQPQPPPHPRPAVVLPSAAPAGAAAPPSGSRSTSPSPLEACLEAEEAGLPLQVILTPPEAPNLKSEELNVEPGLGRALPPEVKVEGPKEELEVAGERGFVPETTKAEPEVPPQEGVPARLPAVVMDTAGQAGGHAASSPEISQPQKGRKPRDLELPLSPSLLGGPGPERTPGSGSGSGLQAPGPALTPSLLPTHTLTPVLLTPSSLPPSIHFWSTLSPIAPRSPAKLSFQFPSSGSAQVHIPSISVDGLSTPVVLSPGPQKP
# In short: as §1
# GABPA = biological target: T3, GABPA (Homo sapiens, UniProt Q06546 1-454); conditions: protein: recombinant; tags: N-terminal GST; dsDNA, one strand shown
# T3 sequence: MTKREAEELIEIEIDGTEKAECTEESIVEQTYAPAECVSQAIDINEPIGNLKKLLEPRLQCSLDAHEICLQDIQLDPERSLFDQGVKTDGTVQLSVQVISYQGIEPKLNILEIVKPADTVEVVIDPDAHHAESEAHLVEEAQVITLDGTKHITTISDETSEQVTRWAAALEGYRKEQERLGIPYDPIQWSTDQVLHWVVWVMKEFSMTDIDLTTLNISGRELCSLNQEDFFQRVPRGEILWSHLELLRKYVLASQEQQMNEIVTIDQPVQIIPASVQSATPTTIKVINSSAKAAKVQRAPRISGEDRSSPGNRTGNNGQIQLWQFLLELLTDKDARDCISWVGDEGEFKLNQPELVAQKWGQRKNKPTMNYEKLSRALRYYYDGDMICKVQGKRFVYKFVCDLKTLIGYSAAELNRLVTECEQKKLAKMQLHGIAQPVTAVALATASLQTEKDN
# In short: as §1
# ERG = biological target: T4, ERG (Homo sapiens, UniProt P11308 1-479); conditions: protein: recombinant; tags: N-terminal GST; dsDNA, one strand shown
# T4 sequence: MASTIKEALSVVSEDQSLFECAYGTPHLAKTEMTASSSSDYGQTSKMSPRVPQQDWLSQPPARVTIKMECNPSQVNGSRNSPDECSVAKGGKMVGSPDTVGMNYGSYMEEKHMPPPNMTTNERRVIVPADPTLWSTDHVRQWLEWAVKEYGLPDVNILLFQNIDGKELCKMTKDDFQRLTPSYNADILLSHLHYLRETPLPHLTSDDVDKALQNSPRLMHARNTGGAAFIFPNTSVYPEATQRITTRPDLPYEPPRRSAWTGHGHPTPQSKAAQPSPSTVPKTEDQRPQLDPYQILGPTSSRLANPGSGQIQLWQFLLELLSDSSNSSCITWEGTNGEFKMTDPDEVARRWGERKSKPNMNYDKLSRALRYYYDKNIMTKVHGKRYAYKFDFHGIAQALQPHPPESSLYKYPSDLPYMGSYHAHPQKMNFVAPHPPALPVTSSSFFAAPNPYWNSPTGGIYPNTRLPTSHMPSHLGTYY
# In short: as §1
# ELF1 = ELF1 (Homo sapiens, UniProt P32519 1-619); conditions: protein: recombinant; tags: N-terminal GST; dsDNA, one strand shown
# In short: as §1
# EHF = biological target: T5, EHF (Homo sapiens, UniProt Q9NZC4 1-300); conditions: protein: recombinant; tags: N-terminal GST; dsDNA, one strand shown
# T5 sequence: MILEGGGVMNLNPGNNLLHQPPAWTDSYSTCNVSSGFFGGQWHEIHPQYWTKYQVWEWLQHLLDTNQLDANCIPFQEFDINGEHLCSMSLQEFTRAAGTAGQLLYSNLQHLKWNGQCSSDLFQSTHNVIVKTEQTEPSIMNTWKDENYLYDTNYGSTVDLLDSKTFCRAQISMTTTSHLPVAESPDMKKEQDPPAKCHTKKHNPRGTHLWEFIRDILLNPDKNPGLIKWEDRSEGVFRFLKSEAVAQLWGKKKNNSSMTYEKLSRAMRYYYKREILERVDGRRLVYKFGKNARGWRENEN
# In short: as §1
# SPI1 = SPI1 (Homo sapiens, UniProt P17947 1-270); conditions: protein: recombinant; tags: N-terminal GST; dsDNA, one strand shown
# In short: as §1
# SPIB = SPIB (Homo sapiens, UniProt Q01892 1-262); conditions: protein: recombinant; tags: N-terminal GST; dsDNA, one strand shown
# In short: as §1
# ELK3 = biological target: T6, ELK3 (Homo sapiens, UniProt P41970 1-407); conditions: protein: recombinant; tags: N-terminal GST; dsDNA, one strand shown
# T6 sequence: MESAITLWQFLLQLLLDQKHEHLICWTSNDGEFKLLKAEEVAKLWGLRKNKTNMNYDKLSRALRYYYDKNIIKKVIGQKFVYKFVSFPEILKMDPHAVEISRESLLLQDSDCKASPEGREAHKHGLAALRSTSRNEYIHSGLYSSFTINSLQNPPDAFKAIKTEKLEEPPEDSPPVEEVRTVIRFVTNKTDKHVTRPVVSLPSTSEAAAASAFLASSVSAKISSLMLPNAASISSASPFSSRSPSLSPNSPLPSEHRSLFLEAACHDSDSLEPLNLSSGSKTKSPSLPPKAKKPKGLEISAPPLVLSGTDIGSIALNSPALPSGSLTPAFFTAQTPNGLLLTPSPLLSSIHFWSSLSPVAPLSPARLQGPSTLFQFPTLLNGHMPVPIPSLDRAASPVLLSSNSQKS
# In short: as §1
# FEV = biological target: T7, FEV (Homo sapiens, UniProt Q99581 1-238); conditions: protein: recombinant; tags: N-terminal GST; dsDNA, one strand shown
# T7 sequence: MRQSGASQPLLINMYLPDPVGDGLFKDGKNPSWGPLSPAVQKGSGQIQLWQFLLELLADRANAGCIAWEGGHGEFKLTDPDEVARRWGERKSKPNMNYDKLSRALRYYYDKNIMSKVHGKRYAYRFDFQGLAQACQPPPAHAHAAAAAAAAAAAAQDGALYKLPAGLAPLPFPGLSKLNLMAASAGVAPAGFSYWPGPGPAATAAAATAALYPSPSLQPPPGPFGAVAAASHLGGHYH
# In short: as §1
# ETV5 = ETV5 (Homo sapiens, UniProt P41161 1-510); conditions: protein: recombinant; tags: N-terminal GST; dsDNA, one strand shown
# In short: as §1
# HSF1 = HSF1 (Homo sapiens, UniProt Q00613 1-529); conditions: protein: recombinant; tags: N-terminal GST; chain copies: 3; dsDNA, one strand shown
# In short: as §1
# SPIC = biological target: T8, SPIC (Homo sapiens, UniProt Q8N5J4 1-248); conditions: protein: recombinant; tags: N-terminal GST; dsDNA, one strand shown
# T8 sequence: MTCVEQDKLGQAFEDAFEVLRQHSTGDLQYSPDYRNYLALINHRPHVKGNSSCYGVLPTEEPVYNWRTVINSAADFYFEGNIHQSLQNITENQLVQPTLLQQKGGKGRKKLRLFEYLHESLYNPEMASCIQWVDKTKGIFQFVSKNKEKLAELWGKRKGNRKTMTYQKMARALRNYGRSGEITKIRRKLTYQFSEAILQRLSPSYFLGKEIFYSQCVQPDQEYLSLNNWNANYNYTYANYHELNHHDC
# In short: as §1
# ELF4 = ELF4 (Homo sapiens, UniProt Q99607 1-663); conditions: protein: recombinant; tags: N-terminal GST; dsDNA, one strand shown
# In short: as §1
# ELK4 = biological target: T9, ELK4 (Homo sapiens, UniProt P28324-2 1-405); conditions: protein: recombinant; tags: N-terminal GST; dsDNA, one strand shown
# T9 sequence: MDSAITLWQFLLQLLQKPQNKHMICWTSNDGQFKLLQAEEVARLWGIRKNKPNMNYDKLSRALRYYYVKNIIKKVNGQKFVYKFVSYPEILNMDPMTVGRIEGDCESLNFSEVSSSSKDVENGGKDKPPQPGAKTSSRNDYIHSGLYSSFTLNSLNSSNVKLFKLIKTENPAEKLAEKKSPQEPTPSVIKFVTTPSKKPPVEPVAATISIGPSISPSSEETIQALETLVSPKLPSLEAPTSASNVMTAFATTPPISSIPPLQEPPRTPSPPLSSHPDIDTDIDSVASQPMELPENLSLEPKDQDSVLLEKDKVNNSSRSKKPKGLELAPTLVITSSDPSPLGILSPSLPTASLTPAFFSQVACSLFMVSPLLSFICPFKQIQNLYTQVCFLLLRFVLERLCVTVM
# In short: as §1
# ETV2 = biological target: T10, ETV2 (Homo sapiens, UniProt O00321 1-342); conditions: protein: recombinant; tags: N-terminal GST; dsDNA, one strand shown
# T10 sequence: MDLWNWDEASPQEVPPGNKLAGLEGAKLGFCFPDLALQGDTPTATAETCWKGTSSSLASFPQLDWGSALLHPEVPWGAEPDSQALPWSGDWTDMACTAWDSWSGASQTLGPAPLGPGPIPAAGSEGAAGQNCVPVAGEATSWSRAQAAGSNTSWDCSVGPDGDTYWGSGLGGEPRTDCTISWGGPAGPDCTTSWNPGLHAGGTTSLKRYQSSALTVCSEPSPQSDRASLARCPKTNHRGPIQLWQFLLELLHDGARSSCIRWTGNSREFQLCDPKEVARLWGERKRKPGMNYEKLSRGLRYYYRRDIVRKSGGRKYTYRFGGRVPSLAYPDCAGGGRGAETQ
# In short: as §1
# ELF3 = biological target: T11, ELF3 (Homo sapiens, UniProt P78545 1-371); conditions: protein: recombinant; tags: N-terminal GST; dsDNA, one strand shown
# T11 sequence: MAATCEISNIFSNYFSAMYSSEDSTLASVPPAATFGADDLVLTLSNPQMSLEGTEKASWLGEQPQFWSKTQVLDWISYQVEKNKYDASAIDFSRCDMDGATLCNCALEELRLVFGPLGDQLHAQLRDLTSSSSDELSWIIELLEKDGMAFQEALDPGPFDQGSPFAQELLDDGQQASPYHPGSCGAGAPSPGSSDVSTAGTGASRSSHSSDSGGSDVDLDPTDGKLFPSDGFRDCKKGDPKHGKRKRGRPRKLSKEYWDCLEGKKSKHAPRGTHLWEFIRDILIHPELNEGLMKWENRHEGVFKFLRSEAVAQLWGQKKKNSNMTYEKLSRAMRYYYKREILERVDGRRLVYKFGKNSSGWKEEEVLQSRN
# In short: as §1
# CRX = CRX (Homo sapiens, UniProt O43186 1-299); conditions: protein: recombinant; tags: N-terminal GST; dsDNA, one strand shown
# In short: as §1
# ETV1 = ETV1 (Homo sapiens, UniProt P50549 1-477); conditions: protein: recombinant; tags: N-terminal GST; dsDNA, one strand shown
# In short: as §1
# Sequence of ELF4 (Q99607 whole entry): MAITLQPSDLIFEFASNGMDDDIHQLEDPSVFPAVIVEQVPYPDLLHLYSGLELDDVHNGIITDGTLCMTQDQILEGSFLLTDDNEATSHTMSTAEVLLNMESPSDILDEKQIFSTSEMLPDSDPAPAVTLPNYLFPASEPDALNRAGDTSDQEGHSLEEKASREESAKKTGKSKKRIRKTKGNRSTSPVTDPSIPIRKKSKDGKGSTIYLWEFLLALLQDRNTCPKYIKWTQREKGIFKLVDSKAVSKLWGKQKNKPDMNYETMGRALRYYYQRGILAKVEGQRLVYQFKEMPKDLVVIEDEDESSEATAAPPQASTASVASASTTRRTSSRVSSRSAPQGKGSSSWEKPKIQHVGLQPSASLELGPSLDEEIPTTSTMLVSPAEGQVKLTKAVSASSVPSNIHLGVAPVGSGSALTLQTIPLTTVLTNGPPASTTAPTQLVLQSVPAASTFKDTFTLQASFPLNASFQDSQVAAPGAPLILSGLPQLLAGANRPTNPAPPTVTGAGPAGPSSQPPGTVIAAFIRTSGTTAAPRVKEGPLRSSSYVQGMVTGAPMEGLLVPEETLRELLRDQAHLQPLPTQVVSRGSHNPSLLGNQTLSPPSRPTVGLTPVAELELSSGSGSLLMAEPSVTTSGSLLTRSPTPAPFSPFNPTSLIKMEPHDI
# Sequence of CRX (O43186 whole entry): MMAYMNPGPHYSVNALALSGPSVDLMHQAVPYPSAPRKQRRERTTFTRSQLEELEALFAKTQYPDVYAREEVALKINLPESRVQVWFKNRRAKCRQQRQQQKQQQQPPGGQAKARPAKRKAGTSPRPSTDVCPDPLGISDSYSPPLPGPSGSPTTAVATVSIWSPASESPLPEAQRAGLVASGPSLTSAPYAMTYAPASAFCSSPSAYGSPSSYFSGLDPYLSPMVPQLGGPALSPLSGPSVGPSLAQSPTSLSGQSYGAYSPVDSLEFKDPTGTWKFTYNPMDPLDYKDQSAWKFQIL
# Sequence of SPIB (Q01892 whole entry): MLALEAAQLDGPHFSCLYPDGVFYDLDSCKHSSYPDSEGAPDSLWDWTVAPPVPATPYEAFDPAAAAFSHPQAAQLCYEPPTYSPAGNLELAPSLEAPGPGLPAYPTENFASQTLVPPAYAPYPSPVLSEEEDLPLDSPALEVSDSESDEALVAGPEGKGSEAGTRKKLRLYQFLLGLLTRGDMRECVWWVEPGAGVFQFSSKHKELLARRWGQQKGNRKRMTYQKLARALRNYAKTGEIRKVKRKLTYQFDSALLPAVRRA
# Sequence of ETV1 (P50549 whole entry): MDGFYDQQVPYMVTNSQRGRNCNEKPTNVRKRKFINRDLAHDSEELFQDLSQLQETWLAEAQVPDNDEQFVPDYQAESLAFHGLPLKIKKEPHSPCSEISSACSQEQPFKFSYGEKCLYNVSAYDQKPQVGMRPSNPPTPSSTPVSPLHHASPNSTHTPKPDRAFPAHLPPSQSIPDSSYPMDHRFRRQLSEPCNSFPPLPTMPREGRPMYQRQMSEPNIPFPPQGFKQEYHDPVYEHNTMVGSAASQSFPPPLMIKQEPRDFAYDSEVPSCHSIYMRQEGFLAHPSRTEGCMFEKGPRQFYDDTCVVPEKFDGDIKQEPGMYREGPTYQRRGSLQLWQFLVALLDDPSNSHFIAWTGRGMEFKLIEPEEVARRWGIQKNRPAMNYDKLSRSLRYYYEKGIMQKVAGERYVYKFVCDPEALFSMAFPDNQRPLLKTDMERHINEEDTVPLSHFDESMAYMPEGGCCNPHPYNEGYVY
# Sequence of HSF1 (Q00613 whole entry): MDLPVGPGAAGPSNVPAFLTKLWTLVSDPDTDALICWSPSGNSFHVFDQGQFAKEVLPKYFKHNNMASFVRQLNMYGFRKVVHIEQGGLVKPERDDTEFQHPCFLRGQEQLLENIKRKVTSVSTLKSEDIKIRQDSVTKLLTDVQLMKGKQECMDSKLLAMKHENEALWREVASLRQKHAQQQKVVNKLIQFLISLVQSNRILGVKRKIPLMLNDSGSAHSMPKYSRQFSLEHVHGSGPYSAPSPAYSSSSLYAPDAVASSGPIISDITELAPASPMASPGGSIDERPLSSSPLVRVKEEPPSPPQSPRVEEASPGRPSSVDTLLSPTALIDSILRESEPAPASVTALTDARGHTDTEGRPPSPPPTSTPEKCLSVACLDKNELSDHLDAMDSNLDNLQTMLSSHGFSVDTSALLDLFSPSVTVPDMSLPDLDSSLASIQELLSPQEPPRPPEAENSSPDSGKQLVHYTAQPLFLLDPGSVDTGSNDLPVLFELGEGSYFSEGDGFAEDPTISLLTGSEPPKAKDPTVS
# Sequence of ELF1 (P32519 whole entry): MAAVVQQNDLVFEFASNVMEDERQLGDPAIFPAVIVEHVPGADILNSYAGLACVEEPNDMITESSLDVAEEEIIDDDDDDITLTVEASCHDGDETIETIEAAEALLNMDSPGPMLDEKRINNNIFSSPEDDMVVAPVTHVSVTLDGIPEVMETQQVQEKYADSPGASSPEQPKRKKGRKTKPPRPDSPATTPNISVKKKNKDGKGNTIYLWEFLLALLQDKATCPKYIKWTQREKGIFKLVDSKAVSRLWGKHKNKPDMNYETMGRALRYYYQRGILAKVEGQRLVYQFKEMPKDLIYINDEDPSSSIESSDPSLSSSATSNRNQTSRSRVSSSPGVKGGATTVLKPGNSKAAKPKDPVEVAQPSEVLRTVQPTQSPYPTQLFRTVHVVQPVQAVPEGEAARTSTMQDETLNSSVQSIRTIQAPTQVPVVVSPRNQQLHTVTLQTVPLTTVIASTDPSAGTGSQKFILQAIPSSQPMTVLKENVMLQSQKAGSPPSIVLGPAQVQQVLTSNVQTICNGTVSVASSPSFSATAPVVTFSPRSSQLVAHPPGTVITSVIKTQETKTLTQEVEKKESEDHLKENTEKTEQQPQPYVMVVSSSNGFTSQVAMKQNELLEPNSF
# Sequence of ETV5 (P41161 whole entry): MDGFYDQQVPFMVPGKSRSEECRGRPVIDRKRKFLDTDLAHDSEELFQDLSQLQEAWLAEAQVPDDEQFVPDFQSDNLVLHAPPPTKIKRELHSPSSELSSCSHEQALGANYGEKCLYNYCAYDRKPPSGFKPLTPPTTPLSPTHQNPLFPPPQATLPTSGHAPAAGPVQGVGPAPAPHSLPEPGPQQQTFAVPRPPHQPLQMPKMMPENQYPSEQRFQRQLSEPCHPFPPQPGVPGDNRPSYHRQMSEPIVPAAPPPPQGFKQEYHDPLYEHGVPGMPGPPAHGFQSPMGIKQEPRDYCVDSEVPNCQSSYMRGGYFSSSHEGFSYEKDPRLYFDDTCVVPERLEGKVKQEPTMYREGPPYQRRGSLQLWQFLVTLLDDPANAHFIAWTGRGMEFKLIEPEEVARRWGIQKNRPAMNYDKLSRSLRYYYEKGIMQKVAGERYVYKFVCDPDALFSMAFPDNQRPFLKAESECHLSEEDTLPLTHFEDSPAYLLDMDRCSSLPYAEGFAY
sequence,measurement,setting,value
AAGTAG,binding signal,FLI1,"1.12 fold enrichment (6-mer frequency, TF over GST control)"
same,binding signal,ELK1,"1.21 fold enrichment (6-mer frequency, TF over GST control)"
same,binding signal,GABPA,"1.2 fold enrichment (6-mer frequency, TF over GST control)"
same,binding signal,ERG,"1.24 fold enrichment (6-mer frequency, TF over GST control)"
same,binding signal,ELF1,"1.15 fold enrichment (6-mer frequency, TF over GST control)"
same,binding signal,EHF,"1.23 fold enrichment (6-mer frequency, TF over GST control)"
same,binding signal,SPI1,"1.35 fold enrichment (6-mer frequency, TF over GST control)"
same,binding signal,SPIB,"1.13 fold enrichment (6-mer frequency, TF over GST control)"
same,binding signal,ELK3,"1.26 fold enrichment (6-mer frequency, TF over GST control)"
same,binding signal,FEV,"1.21 fold enrichment (6-mer frequency, TF over GST control)"
same,binding signal,ETV5,"1.25 fold enrichment (6-mer frequency, TF over GST control)"
same,binding signal,HSF1,"1.11 fold enrichment (6-mer frequency, TF over GST control)"
same,binding signal,SPIC,"1.3 fold enrichment (6-mer frequency, TF over GST control)"
same,binding signal,ELF4,"1.18 fold enrichment (6-mer frequency, TF over GST control)"
same,binding signal,ELK4,"1.06 fold enrichment (6-mer frequency, TF over GST control)"
same,binding signal,ETV2,"1.18 fold enrichment (6-mer frequency, TF over GST control)"
same,binding signal,ELF3,"1.31 fold enrichment (6-mer frequency, TF over GST control)"
same,binding signal,CRX,"1.2 fold enrichment (6-mer frequency, TF over GST control)"
same,binding signal,ETV1,"1.28 fold enrichment (6-mer frequency, TF over GST control)"
